# Several values for one entry are separate records, joined by “and”; a condition that tells them apart may be missing. Equal entries are not always repeated. Results filed as inconclusive are left out. Activity calls are given as the source filed them. Calls come from the whole dose curve; as a rule, active = well fitted curve in the direction sought with a large enough effect; inconclusive = small, poorly fitted or top-dose-only effect, or another doubt; inactive = no such curve, though single readings can be large or run the other way.
# Experiment: qHTS Assay for Identifying Gametocytocidal Compounds (AID 743244);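 for max response: actives lower the fluorescent signal which means gametocytes are killed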
# Settings: P. falciparum 3D7 stage III-V gametocytes, alamarBlue, 72 h; max response: stronger effect = lower value
# Summary of the method: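 P. falciparum 3D7 stage III–V gametocytes (20,000 cells/well) were exposed to compounds for 72 h at 37 °C, 5% CO2. AlamarBlue was then added for 24 h; decreased resorufin fluorescence (Ex 525/Em 598 nm) indicated loss of viability.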
# % is set by controls: 0 for no effect and ±100 for the full control effect; potency is the fitted concentration of half-maximal effect.
Structure (SMILES),Potency,max response
Clc1ccc(CSC(Cn2ccnc2)c2ccc(Cl)cc2Cl)cc1 (stereo not given),3.98 µM (active),
CCCCC1C(=O)NC(=O)N(C2CCCCC2)C1=O (stereo not given),,-2.42% (inactive)
c1ccc2nc(N3CCNCC3)ccc2c1,,-4.39% (inactive)
C=CC[C@]1(O)CC[C@H]2[C@@H]3CCC4=CC(=O)CCC4=C3C=C[C@@]21C,,1.81% (inactive)
Cc1nc2ccccc2c(=O)n1-c1ccccc1Cl,,1.05% (inactive)
C[C@]12Cc3nonc3C[C@@H]1CC[C@@H]1[C@@H]2CC[C@@]2(C)[C@H]1CC[C@]2(C)O,,-3.73% (inactive)
O=C(Nc1ccc(Cl)cc1)Nc1ccc(Cl)c(C(F)(F)F)c1,12.6 µM (active),
CCC1(c2cnc[nH]2)Cc2ccccc2C1,,-21.2% (inactive)
O=C(Nc1ccc(Cl)cc1)Nc1ccc(Cl)c(Cl)c1,15.8 µM (active) and 29.6 µM (active),
CCC1(CC)C(=O)NC(=O)NC1=O,,-6.5% (inactive)
CCN(CC)C(C)C(=O)c1ccccc1 (stereo not given),,2.91% (inactive)
CCS(=O)(=O)C(C)(C)S(=O)(=O)CC,,4.59% (inactive)
NC(N)=N/N=C/c1c(Cl)cccc1Cl,3.55 µM (active),
C[N+]1(C)[C@@H]2CC[C@H]1CC(OC(=O)C(CO)c1ccccc1)C2 (stereo not given in full),,-7.22% (inactive) and -0.641% (inactive)
CCC(=O)OC1(c2ccccc2)CCN(C)CC1,,-1.1% (inactive)
Cc1c(C)c2c(c(C)c1OC(=O)CCC(=O)OCCO)CC[C@@](C)(CCC[C@H](C)CCC[C@H](C)CCCC(C)C)O2,,-0.873% (inactive)
COc1ccc2[nH]cc(CCN(C(C)C)C(C)C)c2c1,,-5.46% (inactive)
CN(C)C(=O)Oc1cc(OC(=O)N(C)C)cc(C(O)CNC(C)(C)C)c1 (stereo not given),,14.4% (inactive)
CCCCCOc1ccc(C2SC(=O)NC2=O)cc1OCC (stereo not given),,38.7% (inactive)
CNC(C)Cc1ccc2c(c1)OCO2 (stereo not given),,-4.91% (inactive)

# Reference: PubChem BioAssay (NCATS)
